Measurements published in PubChem BioAssay (NCATS).
A number with no mark means an inactive call. The rule behind the calls is not given here.

What follows are compounds tested on HIV-1 nucleocapsid protein NCp7 (binding to TG oligonucleotide) (assay: HIV Nucleocapsid (AID 346;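 note: potency is for inhibitors that block NC binding and lower polarization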)). Conditions: HIV-1 NC / fluorescein-TGTGTGTG probe, fluorescence polarization.
Method in brief: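 NCp7 100 nM + fluorescein TG4xF 10 nM; Hepes pH 7.5/250mM NaCl/1uM ZnCl2/0.004% PEG 20000; 1 hr RT; FP, 45 s exposure; oligo-only wells as negative control.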
Potency is the fitted concentration of half-maximal effect.

Row | SMILES | Potency
1 | CN(Cc1ccco1)c1cc(-c2ccccc2Cl)ncn1 | > 20 µM
2 | CN(C)c1ncnc2ccc(-c3ccc4c(c3)OCO4)cc12 | > 20 µM
3 | N#Cc1cccc(NC(=O)N2CC3(CCN(C(=O)c4ccco4)CC3)C2)c1 | > 20 µM
4 | COc1ccccc1CNc1ncnc2ccc(-c3ccccc3OC)cc12 | > 20 µM
5 | Cc1cnc(CNc2ncncc2-c2ccccc2C(F)(F)F)cn1 | > 20 µM
6 | COc1ccc(CNc2nc(-c3cccc(C#N)c3)nc3ccccc23)c(OC)c1 | > 20 µM
7 | O=c1c(-c2cccc(Cl)c2)nc2cncnc2n1Cc1ccccc1Cl | > 20 µM
8 | CN(C)c1ncc2nc(-c3ccccc3)c(=O)n(C3CC3)c2n1 | > 20 µM
9 | O=C(c1cnccn1)N1CCC2(CCN(Cc3ccccc3)CC2)CC1 | > 20 µM
10 | COc1ccc(-c2nc3cnc(N4CCOCC4)nc3n(Cc3cccc(OC)c3)c2=O)cc1 | > 20 µM
11 | CN(C)c1ncc2nc(-c3ccc(F)cc3)c(=O)n(C)c2n1 | > 20 µM
12 | CN(C)c1ncc2nc(-c3ccccc3)c(=O)n(CCC#N)c2n1 | > 20 µM
13 | Cc1cccc(CNc2ccnc(-c3cccc(C#N)c3)n2)c1 | > 20 µM
14 | Cc1cccc(CNc2cc(-c3c(C)noc3C)ncn2)c1 | > 20 µM
15 | Cn1cccc1C(=O)N1CCC[C@@]2(CCN(c3ccccc3)C2)C1 | > 20 µM
16 | O=C(c1ccncc1)N1CCC2(CC1)CN(c1ccccn1)C2 | > 20 µM
17 | Cn1c(=O)c(-c2ccccc2)nc2cnc(N3CCOCC3)nc21 | > 20 µM
18 | CN1CCN(c2ncc3nc(-c4cc(F)cc(F)c4)c(=O)n(CCC#N)c3n2)CC1 | > 20 µM
19 | COc1ncc2nc(-c3ccccc3)c(=O)n(CCC#N)c2n1 | > 20 µM
20 | Cn1cc(-c2nc3cnc(Oc4ccccc4)nc3n(Cc3cccs3)c2=O)c2ccccc21 | > 20 µM

Row | SMILES | Potency
21 | FC(F)(F)c1ccccc1-c1nc(N2CCOCC2)c2ccccc2n1 | > 20 µM
22 | Cc1noc(C)c1C(=O)N1CCC2(CCCN(C(=O)Nc3cccc(C#N)c3)C2)CC1 | > 20 µM
23 | O=c1cnc2cnc(Nc3ccccc3)nc2n1Cc1cccs1 | > 20 µM
24 | COCCn1c(=O)c(-c2ccc(F)cc2)nc2cncnc21 | > 20 µM
25 | COc1ncc2nc(C)c(=O)n(Cc3cccs3)c2n1 | > 20 µM
26 | CN(C)c1ccc(-c2nc(N(C)Cc3ccco3)c3ccccc3n2)cc1 | > 20 µM
27 | c1ccc(C(c2ccccc2)N2CC3(CCNCC3)C2)cc1 | > 20 µM
28 | COc1ccc(NC(=O)N2CCC3(CC2)CCN(C(=O)c2cccn2C)CC3)cc1 | > 20 µM
29 | COCCNc1ncnc2ccc(-c3ccc(C(=O)N(C)C)cc3)cc12 | > 20 µM
30 | COC(=O)N1CCC2(CCN(C(=O)Nc3cccc(F)c3)CC2)CC1 | > 20 µM
31 | O=S(=O)(c1ccccc1)N1CCC2(CC1)CN(C(c1ccccc1)c1ccccc1)C2 | > 20 µM
32 | COc1ccc(-c2nc3cnc(N4CCNCC4)nc3n(C3CC3)c2=O)cc1 | > 20 µM
33 | O=C(O)C1CCN(c2ncnc3ccc(-c4ccccc4C(F)(F)F)cc23)CC1 | > 20 µM
34 | CS(=O)(=O)Nc1cccc(-c2cncnc2NCc2cccnc2)c1 | > 20 µM
35 | Cc1ccccc1-c1nc(NCCN2CCOCC2)c2ccccc2n1 | > 20 µM
36 | Cc1cnc(CNc2ccnc(-c3cccc(NS(C)(=O)=O)c3)n2)cn1 | > 20 µM
37 | COc1cccc(Nc2ncc3nc(-c4ccccc4)c(=O)n(C)c3n2)c1 | > 20 µM
38 | Clc1ccccc1-c1ccc2ncnc(NCCN3CCOCC3)c2c1 | > 20 µM
39 | COc1ccc2[nH]cc(CCNc3cc(-c4ccc5c(c4)OCO5)ncn3)c2c1 | > 20 µM
40 | COc1cccc(Cn2c(=O)c(-c3cn(C)c4ccccc34)nc3cnc(N4CCNCC4)nc32)c1 | > 20 µM
